Records with an inconclusive call do not appear. Where a call stands in place of a potency, no number is given. Activity calls are given as the source filed them. The call rests on the fitted dose curve; in most records, active means well fitted inhibition curve with a large enough effect; inconclusive means small, poorly fitted or top-dose-only effect; inactive means flat fitted curve, though single readings scatter. Peptide text beside a SMILES is read from it.
test system: CP250; assay: qHTS profiling for inhibitors of Plasmodium falciparum proliferation (AID 504749); further: nearly all actives have a fitted effect of over 60% in size; conditions: P. falciparum in erythrocytes, SYBR Green DNA, 72 h; series mostly up to 12.8 µM
Method in brief: (§1)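 Three-day growth assay of blood-stage parasites in erythrocytes (0.3% parasitemia, 2.5% hematocrit) at 37 C, 5% CO2, quantified by SYBR Green DNA staining after overnight detergent lysis.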
Potency means the concentration at half of the fitted maximal effect.

SMILES | Potency
CC(C)=CCC[C@](C)(O)C1CC=C(C)CC1 (stereo not given in full) | inactive
CO[C@]12C(COC(N)=O)C3=C(C(=O)C(C)=C(N)C3=O)N1CC1NC12 (stereo not given in full) | 1.12 µM (active)
C[C@]1(c2ccccc2)OC(C(=O)O)=CC1=O | inactive
CC(=O)N[C@H](CC(C)C)C(=O)O | inactive
COc1ccc2cc(C(C)CO)ccc2c1 (stereo not given) | inactive
COC1C=CO[C@@]2(C)Oc3c(C)c(O)c4c(O)c(c(C=NN5CCN(C)CC5)c(O)c4c3C2=O)NC(=O)/C(C)=C\C=CC(C)C(O)[C@@H](C)C(O)C(C)[C@H](OC(C)=O)C1C (stereo not given in full) | 6.31 µM (active)
CC1CCC(C(C)C)C(=O)C1 (stereo not given) | inactive
CNC1CC(N)[C@H](O)[C@@H](O[C@@H]2OC(CO)C3OC4(OC(C(N)CO)C(O)C(O)C4O)O[C@@H]3[C@H]2O)C1O (stereo not given in full) | inactive
CCCC(=O)O[C@]1(C(=O)CO)CCC2[C@@H]3CCC4=CC(=O)CC[C@]4(C)C3C(O)C[C@]21C (stereo not given in full) | inactive
CC(=O)[C@]1(O)CCC2C3C=C(Cl)C4=CC(=O)C5CC5[C@@]4(C)C3CC[C@]21C (stereo not given in full) | inactive
CC(=O)N[C@@H]1C(O)OC(CO)C(O)C1O (stereo not given in full) | inactive
C/C1=C2N=C(/C=C3N=C(/C(C)=C4\[N-]C(C)(C5N=C1C(C)(CCC(=O)NCC(C)OP(=O)([O-])O[C@H]1C(O)C(n6cnc7cc(C)c(C)cc76)O[C@@H]1CO)C5CC(N)=O)C(C)(CC(N)=O)C4CCC(N)=O)C(C)(CC(N)=O)C\3CCC(N)=O)C(C)(C)C/2CCC(N)=O.[CH2-]C1OC(n2cnc3c(N)ncnc32)C(O)C1O.[Co] (stereo not given in full) | inactive
O=C1OC(CO)C(O)C(O)C1O (stereo not given) | inactive
CNC1C(OC2C(O[C@@H]3C(O)C(O)[C@@H](N=C(N)N)C(O)C3N=C(N)N)OC(C)[C@@]2(O)CO)OC(CO)C(O)C1O (stereo not given in full) | inactive
COc1cc(C2c3cc4c(cc3C(O[C@@H]3OC5COC(c6cccs6)OC5C(O)C3O)C3COC(=O)C23)OCO4)cc(OC)c1O (stereo not given in full) | 2 µM (active)
Nc1nc2ncc(CNc3ccc(C(=O)NC(CCC(=O)O)C(=O)O)cc3)nc2c(=O)[nH]1 (stereo not given) | inactive

test system: CP252; assay: as above; conditions: P. falciparum in erythrocytes, SYBR Green DNA, 72 h; series mostly up to 12.8 µM
Method in brief: as §1

SMILES | Potency
CN(C)CCCOC1C(C(O)CO)OC2OC(C)(C)O[C@@H]21 (stereo not given in full) | inactive
CCC(C)C(=O)OC1CCC=C2C=CC(C)C(CCC3CC(O)CC(=O)O3)[C@@H]21 (stereo not given in full) | inactive
CC(=O)OC1CCC2C3CCc4cc(O)ccc4C3CCC12C (stereo not given) | inactive
CC[C@@]12CCCN3CCc4c(n(c5ccccc45)[C@](O)(C(=O)OC)C1)C32 (stereo not given in full) | inactive
NC(C(=O)O)[C@@H]1CC(Cl)=NO1 (stereo not given in full) | 2.82 µM (active)
CN1CC(=O)N=C1N | inactive
OCC1OC([S-])[C@H](O)C(O)C1O.[Au+] (stereo not given in full) | inactive
CC(C)C1CCC(C(=O)NC(Cc2ccccc2)C(=O)O)CC1 (stereo not given) | inactive
CCC(CCC(C)C1CCC2C3CC=C4CC(O)CC[C@@]4(C)C3CC[C@@]12C)C(C)C (stereo not given in full) | inactive
C[C@]12CCC(=O)C=C1CCC1C2C(=O)C[C@]2(C)C1CC[C@]2(O)C(=O)CO (stereo not given in full) | inactive
OCC1O[C@H](OC2C(CO)O[C@@](O)(CO)C2O)C(O)C(O)C1O (stereo not given in full) | inactive
CC1(C)OC2CO[C@]3(COS(N)(=O)=O)OC(C)(C)OC3C2O1 (stereo not given in full) | inactive
CC1(C)OC2CC(=O)OC[C@@]23C1CC(=O)[C@]1(C)C3CC[C@@]2(C)C(c3ccoc3)OC(=O)C3O[C@@]321 (stereo not given in full) | inactive
CCOC(=O)C1=CC(OC(CC)CC)C(NC(C)=O)C(N)C1 (stereo not given) | inactive
COC1C=CO[C@@]2(C)Oc3c(C)c(O)c4c(O)c(c5c(nc6cc(C)ccn65)c4c3C2=O)NC(=O)/C(C)=C\C=CC(C)C(O)[C@@H](C)C(O)C(C)[C@@H](OC(C)=O)C1C (stereo not given in full) | 10 µM (active)
COC(=O)C(Cc1ccccc1)NC(=O)C(N)CC(=O)O (stereo not drawn) (H-Asp-Phe-OMe; configuration not given here) | inactive
C[C@]12C=CC(=O)C=C1CCC1C2C(O)C[C@]2(C)C1CC[C@]2(O)C(=O)CO (stereo not given in full) | inactive

SMILES | Potency
CC1(C)S[C@H]2C(NC(=O)[C@@H](N)c3ccc(O)cc3)C(=O)N2[C@@H]1C(=O)O (stereo not given in full) | inactive
CC(C)=CCC[C@](C)(O)C1CC=C(C)CC1 (stereo not given in full) | inactive
CO[C@]12C(COC(N)=O)C3=C(C(=O)C(C)=C(N)C3=O)N1CC1NC12 (stereo not given in full) | 0.794 µM (active)
C[C@]1(c2ccccc2)OC(C(=O)O)=CC1=O | inactive
CC(=O)N[C@H](CC(C)C)C(=O)O | inactive
COc1ccc2cc(C(C)CO)ccc2c1 (stereo not given) | inactive
COC1C=CO[C@@]2(C)Oc3c(C)c(O)c4c(O)c(c(C=NN5CCN(C)CC5)c(O)c4c3C2=O)NC(=O)/C(C)=C\C=CC(C)C(O)[C@@H](C)C(O)C(C)[C@H](OC(C)=O)C1C (stereo not given in full) | 3.16 µM (active)
CC1CCC(C(C)C)C(=O)C1 (stereo not given) | inactive
CNC1CC(N)[C@H](O)[C@@H](O[C@@H]2OC(CO)C3OC4(OC(C(N)CO)C(O)C(O)C4O)O[C@@H]3[C@H]2O)C1O (stereo not given in full) | inactive
CCCC(=O)O[C@]1(C(=O)CO)CCC2[C@@H]3CCC4=CC(=O)CC[C@]4(C)C3C(O)C[C@]21C (stereo not given in full) | inactive
CC(=O)[C@]1(O)CCC2C3C=C(Cl)C4=CC(=O)C5CC5[C@@]4(C)C3CC[C@]21C (stereo not given in full) | inactive
CC(=O)N[C@@H]1C(O)OC(CO)C(O)C1O (stereo not given in full) | inactive
C/C1=C2N=C(/C=C3N=C(/C(C)=C4\[N-]C(C)(C5N=C1C(C)(CCC(=O)NCC(C)OP(=O)([O-])O[C@H]1C(O)C(n6cnc7cc(C)c(C)cc76)O[C@@H]1CO)C5CC(N)=O)C(C)(CC(N)=O)C4CCC(N)=O)C(C)(CC(N)=O)C\3CCC(N)=O)C(C)(C)C/2CCC(N)=O.[CH2-]C1OC(n2cnc3c(N)ncnc32)C(O)C1O.[Co] (stereo not given in full) | inactive
O=C1OC(CO)C(O)C(O)C1O (stereo not given) | inactive
CNC1C(OC2C(O[C@@H]3C(O)C(O)[C@@H](N=C(N)N)C(O)C3N=C(N)N)OC(C)[C@@]2(O)CO)OC(CO)C(O)C1O (stereo not given in full) | inactive
COc1cc(C2c3cc4c(cc3C(O[C@@H]3OC5COC(c6cccs6)OC5C(O)C3O)C3COC(=O)C23)OCO4)cc(OC)c1O (stereo not given in full) | 1.12 µM (active)
Nc1nc2ncc(CNc3ccc(C(=O)NC(CCC(=O)O)C(=O)O)cc3)nc2c(=O)[nH]1 (stereo not given) | inactive
